# In ChEMBL document CHEMBL3988442, “University of Dundee, Small-Polar-MMV Screening Library” (2021):
# The whole screen tested about 69,000 compounds, of which about 1,000 (1.4%) showed an effect of 50% or more. What follows is part of a selection rich in strong results, with near analogues and random picks from the rest.
# Test system: Leishmania donovani
# Assay: Leishmania intramacrophage assay
# Assay type: functional, organism-based
# Parameters: scale not given: in the data most compounds retested in dose-response had high values
structure (smiles),measurement,setting,value
Cc1ncccc1CNCC1CCN(CCO)CC1,Percent Effect,30 µM,29.11%
OCCN1CCC(CNCc2cn(-c3ccccc3)nn2)CC1,Percent Effect,"30.3 µM, […]",-6.29%
OCCN1CCC(CNCc2ccc(Br)cc2)CC1,Percent Effect,"30.3 µM, […]",77.88%
OCCN1CCC(CNCc2ccc(N3CCCCC3)cc2)CC1,Percent Effect,"30.3 µM, […]",79.78%
CS(=O)(=O)c1ccc(CNCC2CCN(CCO)CC2)cc1,Percent Effect,"30 µM, 30.03 µM",7.016%
NC(=O)c1ccc(CNCC2CCN(CCO)CC2)cc1,Percent Effect,"30.3 µM, […]",-0.3402%
N#Cc1ccc(CNCC2CCN(CCO)CC2)cc1,Percent Effect,"30 µM, 30.03 µM",18.87%
Cc1ccc(CNCC2CCN(CCO)CC2)cc1,Percent Effect,"30.3 µM, […]",-12.85%
CCc1ccc(CNCC2CCN(CCO)CC2)cc1,Percent Effect,"30.3 µM, […]",73.93%
Cn1cc(CC2CC(=O)N(Cc3ccccc3OC(F)F)C2=O)cn1 (stereo unspecified),Percent Effect,"30.3 µM, […]",7.915%
Cl.NC1CCN(C(=O)c2c(F)cccc2Br)CC1,Percent Effect,"30.3 µM, […]",2.162%
COc1ccc([C@@H]2CN(c3cnccn3)C[C@H]2N(C)C)cc1,Percent Effect,"30.3 µM, […]",-8.819%
CC(C)Cn1cc(NC(=O)NC(C)(C)c2nccs2)cn1,Percent Effect,"30.3 µM, […]",-3.295%
CCN(CC1CN(Cc2nccn2CC)CCO1)c1cccnn1 (stereo unspecified),Percent Effect,"30.3 µM, […]",7.569%
CCS(=O)(=O)N1CCC(NC(=O)c2cc(C(C)C)ccc2O)CC1,Percent Effect,30 µM,11.27%
CC(=O)N1CCC1c1cc(N2CCNC(=O)C2)nc(C)n1 (stereo unspecified),Percent Effect,"30.3 µM, […]",23.92%
Cc1cnc(CN2CCCC(c3cc(C(N)=O)[nH]n3)C2)o1 (stereo unspecified),Percent Effect,"30 µM, 30.03 µM",5%
c1ccc(-c2nnc(CN3CCOC(Cn4cccn4)C3)o2)cc1 (stereo unspecified),Percent Effect,30 µM,14.93%
Cn1ncc2c1CN(Cc1ccccc1F)CC2COCC1CC1.O=C(O)C(F)(F)F.O=C(O)C(F)(F)F (stereo unspecified),Percent Effect,"30.3 µM, […]",24.46%
Cc1ccc(CN2Cc3nnn(C)c3C(COCC3CC3)C2)s1.O=C(O)C(F)(F)F (stereo unspecified),Percent Effect,"30.3 µM, […]",19.91%
Cn1ncc2c1CN(Cc1ccc(F)cc1)CC2COCC1CC1.O=C(O)C(F)(F)F.O=C(O)C(F)(F)F (stereo unspecified),Percent Effect,"30.3 µM, […]",51.09%
Cc1ccc(CN2Cc3c(cnn3C)C(COCC3CC3)C2)s1 (stereo unspecified),Percent Effect,"30.3 µM, […]",92.44%
Cn1cc(CN2Cc3c(cnn3C)C(COCC3CC3)C2)cn1.O=C(O)C(F)(F)F.O=C(O)C(F)(F)F (stereo unspecified),Percent Effect,"30.3 µM, […]",-2.121%
Cn1ncc2c1CN(Cc1cccnc1)CC2COCC1CC1.O=C(O)C(F)(F)F.O=C(O)C(F)(F)F.O=C(O)C(F)(F)F (stereo unspecified),Percent Effect,"30 µM, 30.03 µM",26.28%
CNC(=O)[C@H]1C[C@@H]2CN(S(=O)(=O)c3ccc(C)cc3)C[C@@H]2N1C.O=C(O)C(F)(F)F,Percent Effect,"30.3 µM, […]",7.67%
CC(=O)Nc1nc(-c2ccc(F)cc2)c[nH]1,Percent Effect,"30.3 µM, […]",-6.024%
NCCC(=O)N1CCC2(CC1)CN(C(=O)Cc1ccc(Cl)cc1)CCO2,Percent Effect,"30.3 µM, […]",-0.5643%
CN1CC(=O)N(c2ccsc2)CC12CCN(S(C)(=O)=O)C2.O=C(O)C(F)(F)F (stereo unspecified),Percent Effect,"30 µM, 30.03 µM",2.434%
COCCN1C[C@H]2[C@@H](C1)N(Cc1ccc(C)o1)CC[C@H]2OC,Percent Effect,"30 µM, 30.03 µM",22.66%
COCCN1C[C@@H]2[C@@H](OC)CCN(Cc3ccco3)[C@@H]2C1.O=C(O)C(F)(F)F.O=C(O)C(F)(F)F,Percent Effect,"30.3 µM, […]",5.523%
COCCN1C[C@@H]2[C@@H](OC)CCN(Cc3ccc(C)o3)[C@@H]2C1.O=C(O)C(F)(F)F.O=C(O)C(F)(F)F,Percent Effect,"30.3 µM, […]",53%
C/C(=C\c1ccco1)CN(C)C(C)c1ccccn1 (stereo unspecified),Percent Effect,"30.3 µM, […]",72.9%
CC(c1ccccn1)N(C)Cc1ccc(CCC(C)(C)O)cc1 (stereo unspecified),Percent Effect,"30.3 µM, […]",34.83%
CCC(CO)N(C/C(C)=C/c1ccco1)Cc1ccccn1 (stereo unspecified),Percent Effect,"30.3 µM, […]",3.364%
O=C(c1cscn1)N1CCCCC1c1nc2cc(F)ccc2[nH]1 (stereo unspecified),Percent Effect,"30.3 µM, […]",28.33%
CCS(=O)(=O)NCCCNCc1c(C)nn(C)c1N(C)C,Percent Effect,30 µM,-21.2%
O=C(O)C(F)(F)F.O=C1CC(c2ccccc2)C2(CCN(CC3CC3)CC2)N1 (stereo unspecified),Percent Effect,"30 µM, 30.03 µM",17.34%
CCc1nc(C2CCCN2C(=O)Cc2cccs2)no1 (stereo unspecified),Percent Effect,30 µM,2.577%
Cc1cc(S(=O)(=O)NCC(C)(C)N)c(F)cc1F.Cl,Percent Effect,"30.3 µM, […]",25.52%
CCOc1nc2cnccc2n(CC(=O)NCc2ccco2)c1=O,Percent Effect,"30.3 µM, […]",-11.31%
CCn1nc(C)c2nc(C)nc(NCCCn3cccn3)c21,Percent Effect,"30.3 µM, […]",-10.11%
CCCc1nc(NCCOC)c2c(n1)c(C)nn2CC,Percent Effect,"30.3 µM, […]",9.64%
CCCc1nc(NCCc2ccccc2)c2c(n1)c(C)nn2CC,Percent Effect,"30.3 µM, […]",98.89%
CCn1nc(C)c2nc(C)nc(NCCc3ccccc3)c21,Percent Effect,"30.3 µM, […]",36.57%
CCCc1nc(NCCCOC)c2c(n1)c(C)nn2CC,Percent Effect,"30.3 µM, […]",-43.63%
CCCc1nc(NCCCO)c2c(n1)c(C)nn2CC,Percent Effect,"30 µM, 30.03 µM",3.921%
CCCc1nc(NCCCOCC)c2c(n1)c(C)nn2CC,Percent Effect,"30.3 µM, […]",51.09%
CCc1nc(NCCCn2cccn2)c2c(n1)c(C)nn2CC,Percent Effect,"30.3 µM, […]",-48.93%
CCCc1nc(NCCCn2cccn2)c2c(n1)c(C)nn2CC,Percent Effect,"30.3 µM, […]",56.39%
CCCNC(=O)CSCc1ccc(S(=O)(=O)N(C)C)o1,Percent Effect,"30.3 µM, […]",6.939%
Nc1nc2c(c(NCC(c3cccnc3)N3CCOCC3)n1)CCNC2 (stereo unspecified),Percent Effect,"30.3 µM, […]",45.62%
CCC(Nc1nnnn1-c1ccccc1)C(=O)NCc1cccs1 (stereo unspecified),Percent Effect,"30.3 µM, […]",14.73%
Cc1cnc(C(=O)N2Cc3ncn(C)c3C(COCC(C)C)C2)cn1.O=C(O)C(F)(F)F (stereo unspecified),Percent Effect,"30.3 µM, […]",30.84%
CN(CCc1noc(C2CC2)n1)C(=O)C1(N2CCCC2)CCCC1,Percent Effect,"30.3 µM, […]",28.86%
Cc1cc(NC(=O)NCCc2cccs2)n(C)n1,Percent Effect,"30 µM, 30.03 µM",-9.195%
O=C(CN1CCCS1(=O)=O)NCCOc1ccc2c(c1)CCC2,Percent Effect,"30 µM, 30.03 µM",22.18%
CCc1nc(C2CCCN2c2ncc(C(N)=O)cc2Cl)no1 (stereo unspecified),Percent Effect,"30.3 µM, […]",-6.943%
Cc1cccnc1NCCNC(=O)c1cnc(-c2cccs2)nc1O,Percent Effect,"30.3 µM, […]",22.97%
Cc1nc(-c2ncc(C(=O)NCCNc3ncccc3C)c(O)n2)cs1,Percent Effect,"30.3 µM, […]",28.4%
Cc1cccnc1NCCNC(=O)c1cnc(-c2ccccn2)nc1O,Percent Effect,"30.3 µM, […]",81.9%
O=C(c1occc1CN1C(=O)Cc2ccccc21)N1CCCCCC1,Percent Effect,"30.3 µM, […]",31.83%
Cc1cc(NC(=O)c2ccccc2Br)n(C)n1,Percent Effect,"30.3 µM, […]",-1.29%
CC(C)Oc1cccc(CN2CCC(C(C)N3CCOCC3)CC2)c1 (stereo unspecified),Percent Effect,"30.3 µM, […]",60.52%
CC(C)Oc1cccc(CN2CCC(c3n[nH]c4ncccc34)CC2)c1,Percent Effect,"30.3 µM, […]",-3.157%
CC(C1CCN(Cc2cccc(OC(F)F)c2)CC1)N1CCOCC1 (stereo unspecified),Percent Effect,"30.3 µM, […]",37.87%
CC(C1CCN(Cc2ccc(N(C)C)nc2)CC1)N1CCOCC1 (stereo unspecified),Percent Effect,"30.3 µM, […]",35.27%
CC(C1CCN(Cc2ccc(OC(F)F)cc2)CC1)N1CCOCC1 (stereo unspecified),Percent Effect,"30.3 µM, […]",57.26%
CC(C1CCN(Cc2ccccc2OC(F)F)CC1)N1CCOCC1 (stereo unspecified),Percent Effect,"30.3 µM, […]",38.92%
CN1CCN(C(=O)c2n[nH]c3c2CN(C2CCOC2)CC3)CC1 (stereo unspecified),Percent Effect,"30.3 µM, […]",7.447%
CCc1c(C)sc2c1c(N)nc(=O)n2CCN1CCCCC1,Percent Effect,"30.3 µM, […]",45.7%
OC(CN1CCC(c2ccn[nH]2)CC1)c1ccccc1F (stereo unspecified),Percent Effect,30 µM,30.71%
COC[C@@]12CCC[C@@H]1CN(C(=O)COC1CCCC1)C2,Percent Effect,"30.3 µM, […]",36.81%
CN(C)C(=O)COC1COC2(CCN(c3cccc(F)c3)CC2)C1.O=C(O)C(F)(F)F (stereo unspecified),Percent Effect,"30.3 µM, […]",52.62%
CN(C)C(=O)CO[C@H]1CO[C@@]2(CCN(Cc3ccsc3)C2)C1.O=C(O)C(F)(F)F,Percent Effect,"30.3 µM, […]",39.07%
CN(C)C(=O)COC1COC2(CCN(c3ncccn3)CC2)C1 (stereo unspecified),Percent Effect,"30.3 µM, […]",64.89%
COc1ccccc1CN1CC[C@]2(C[C@@H](OCC(=O)N(C)C)CO2)C1.O=C(O)C(F)(F)F,Percent Effect,"30.3 µM, […]",48.44%
CN(C)C(=O)CO[C@H]1CO[C@@]2(CCN(Cc3ccoc3)C2)C1,Percent Effect,"30.3 µM, […]",51.04%
CCOC1COC2(CCN(Cc3cccc(F)c3)CC2)C1.O=C(O)C(F)(F)F (stereo unspecified),Percent Effect,"30 µM, 30.03 µM",37.88%
Cc1ccc(N2CCC3(CC2)CC(OCC(=O)N(C)C)CO3)nn1 (stereo unspecified),Percent Effect,"30 µM, 30.03 µM",10.68%
COc1ccc(OCC(=O)NS(=O)(=O)c2ccc(Br)s2)cc1,Percent Effect,30 µM,-22.07%
Cc1occc1C(=O)N1CCCn2cnc(CN3CCCC3=O)c2C1,Percent Effect,"30.3 µM, […]",1.546%
CCOc1ccc(NC(C)=O)cc1S(=O)(=O)Nc1ccon1,Percent Effect,"30.3 µM, […]",32.01%
CC(C)C(=O)Nc1ncn(Cc2cccc(Br)c2)n1,Percent Effect,"30.3 µM, […]",26.25%
O=C(c1ccoc1)N1CC[C@@H]2O[C@@H](COCC3CCOCC3)CC[C@@H]21,Percent Effect,"30.3 µM, […]",5.212%
Cn1nc(C2CC2)cc1C(=O)N1CCC(c2nnsc2S(C)(=O)=O)CC1,Percent Effect,"30.3 µM, […]",16.49%
Cn1nccc1C(=O)N1CCC(c2nnsc2S(C)(=O)=O)CC1,Percent Effect,"30.3 µM, […]",17.02%
Cn1ncc(Cl)c1C(=O)N1CCC(c2nnsc2S(C)(=O)=O)CC1,Percent Effect,"30.3 µM, […]",50.11%
N#Cc1ccc(C(=O)N2CC[C@H]3[C@H]2CCN3CC2CCOCC2)cc1.O=C(O)C(F)(F)F,Percent Effect,"30.3 µM, […]",9.058%
Cc1nc(CNc2ccccc2CCC(F)(F)F)cs1,Percent Effect,"30.3 µM, […]",6.456%
O=C(Nc1nccs1)c1csc(NC2CCCC2)n1,Percent Effect,"30.3 µM, […]",48.24%
Cc1cnc(NC(=O)c2csc(NCC(C)C)n2)s1,Percent Effect,"30.3 µM, […]",62.13%
Cc1cccc(NC(=O)c2csc(NCC(C)C)n2)n1,Percent Effect,"30.3 µM, […]",-8.581%
Cc1cnc(NC(=O)c2csc(NC3CCCC3)n2)s1,Percent Effect,"30.3 µM, […]",92.33%
O=C(Nc1ccccn1)c1csc(NC2CCCC2)n1,Percent Effect,"30.3 µM, […]",-23.02%
CC(=O)NCC1CCC2(CCN(c3nccc(C4CCCC4)n3)CC2)O1 (stereo unspecified),Percent Effect,"30.3 µM, […]",3.551%
Cn1cc(N2CC3(COCCN(Cc4ccccn4)C3)OCC2=O)cn1.O=C(O)C(F)(F)F (stereo unspecified),Percent Effect,"30.3 µM, […]",33.72%
COc1cccc(C(=O)NCC2CCN(C(=O)c3ccoc3)CC2)c1,Percent Effect,"30.3 µM, […]",42%
CCn1cc(CN2C[C@H]3CC[C@@H]2CN(C(=O)c2ccncc2)C3)cn1,Percent Effect,"30.3 µM, […]",-21.9%
CCC(C)c1csc(NC(=O)c2sc(-c3nnc[nH]3)nc2C)n1 (stereo unspecified),Percent Effect,"30.3 µM, […]",32.74%
CCC(C)c1csc(NC(=O)Cc2csc(-c3nnc[nH]3)n2)n1 (stereo unspecified),Percent Effect,"30.3 µM, […]",56.95%
CC(C)c1nnc(NC(=O)Cc2csc(-c3nnc[nH]3)n2)s1,Percent Effect,"30.3 µM, […]",6.395%
